Assay outcomes from PubChem BioAssay.
CF NFkB block: blocks PAF-induced NF-kB reporter in cystic fibrosis cells; inhibition, % at 5 µM; KKLEB NF-kB-GFP reporter, GFP fluorescence overnight; hit rate 0.86% among 360,000; AID 588850;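 active = at least 50% inhibition at 5 µM, scaled per plate between neutral and stimulator controls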;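 also: PAF is a Pseudomonas aeruginosa culture filtrate used as stimulus; plate controls were PAF-stimulated DMSO wells for no effect and unstimulated DMSO wells for full effect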
KKLEB tox: reduces viability of KKLEB cystic fibrosis airway cells; KKLEB CF airway cells viability, ATPlite luminescence, overnight; active compounds read low; cells stimulated with P. aeruginosa culture filtrate; activity change (cytotoxicity), % at 5 µM; hit rate 0.36% among 360,000;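 active = corrected activity change at or below -50% at 5 µM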
HIF-2a inh: inhibitors of HIF-2a. 786-0 RCC cells HIF-2a reporter, luciferase luminescence, overnight. inhibition, % at 18.8 µM. hit rate 0.72% among 360,000. AID 624352;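 active = inhibition of the luminescence signal of 40% or more relative to plate controls, in a single-dose primary screen at 18.75 µM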
Shn3 inh set2: Schnurri-3 reporter inhibition in Clone20 osteoblasts | Clone20 osteoblast Shn3 3'UTR firefly luciferase, 24 h | inhibition, % at 12.5 µM | hit rate 0.52% among 360,000 | AID 588674;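 active = mean inhibition of at least 75% with every replicate also reaching 75%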;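 also: 0% = median of neutral control wells and 100% = pilot-screen positive control compound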
Peg3 prom inh: reduces Peg3 promoter-driven luciferase expression in HeLa. HeLa PEG-Prom luciferase reporter, luminescence, overnight. inhibition, % at 20 µM. hit rate 1.7% among 360,000;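 active = inhibition of at least 50% at 20 µM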
* marks the source's active call; other numbers are inactive results; ? = inconclusive; · = no result shown. The list is not random: actives were taken first. Their share in the collection is about 2.6%.

SMILES	CF NFkB block	KKLEB tox	HIF-2a inh	Shn3 inh set2	Peg3 prom inh
Cc1ccc(C)c(NC(=O)COC(=O)CC2c3ccccc3CCN2S(=O)(=O)c2ccc(F)cc2)c1 (stereo not drawn)	24.7	-5.6	5.6	-4.5	17.2
CC(=O)NCCOc1cccc2ccccc12	-12.2	15.1	2.5	7.9	-5.2
CC(=O)N1c2ccc(S(=O)(=O)N3CCCC(C(=O)NC4CCCC(C)C4C)C3)cc2CC1C (stereo not drawn)	13.1	-19.1	8.3	36.3	11.5
O=C(Oc1cccc(OC(=O)c2ccco2)c1)c1ccco1	-8.6	5.6	14.9	1.2	1.2
Cc1[nH]c2ccccc2c1C(=O)CCl	63.6*	-4.4	19.4	28.3	93.4*
CCc1ccc(S(=O)(=O)/N=C2/C=C(Sc3ncn[nH]3)C(=O)c3ccccc32)cc1	80.6*	-42.0	89.0*	98.0*	102.0*
CCCCOc1ccc(C(=O)N2CC(C)OC(C)C2)cc1 (stereo not drawn)	0.6	10.0	7.0	15.2	6.0
C[C@H](O)[C@H](O)[C@H]1CNc2nc(N)[nH]c(=O)c2N1	18.2	9.0	0.7	8.1	-12.6
N=c1n(Cc2ccccc2)c2ccccc2n1CC(O)COc1ccccc1 (stereo not drawn)	16.0	-17.7	6.5	89.0*	70.9*
O=C1N=c2ccccc2=C1c1sc(=S)n(Cc2ccccc2Cl)c1O	-1.3	4.6	17.2	49.1	82.9*
O=S1(=O)[C@H]2C[C@H](CO)O[C@@]2(CO)CN1Cc1ccc(-c2ccc(F)cc2)cc1	-6.1	7.8	-42.1	1.9	-30.2
C(=N\Nc1nncc2ccccc12)/c1ccccn1	66.4*	-28.8	-45.3	67.6	19.5
CC(C)C1C(=O)N(Cc2cn(CCC3OCCO3)nn2)CCS(=O)(=O)N1Cc1ccc(-c2ccc(Cl)c(Cl)c2)cc1 (stereo not drawn)	31.0	-8.9	-32.9	88.8*	59.9*
COc1ccccc1N(C(C)=O)C1=C(Cl)C(=O)c2ccccc2C1=O	51.2*	-43.7	87.6*	76.7	100.3*
O=C(NC1CCC(O)CC1)c1ccc2c(c1)S(=O)(=O)N=C1CCCCCN12 (stereo not drawn)	-17.3	-4.1	-39.8	-28.4	-37.7
C=CCn1cnc2c(c1=O)c1nc3ccccc3nc1n2/N=C/c1cccc(OC)c1OC	-48.7	-1.3	-34.8	-12.8	61.1*
CC(=O)c1cccc(NC(=O)CSc2ncc(C(=O)Nc3ccccc3)c(=O)n2C)c1	15.2	-1.3	9.6	-12.0	110.3*
CCOC(=O)C1CCN(S(=O)(=O)c2ccc(OC)c(C(=O)N3CCCCC3)c2)CC1	-7.0	19.5	9.5	-4.0	9.1
O=C1C(Cl)=C(N2CCCCCC2)C(=O)N1c1ccc(Cl)cc1	1.7	5.2	-37.3	-5.0	0.9
COc1ccc(NS(=O)(=O)c2cccc(C(=O)N3CCC3)c2)cc1	17.9	2.8	7.7	4.0	11.0
c1ccc(Nc2ncnc3sccc23)cc1	4.7	-1.9	-42.4	-11.3	-25.5
CC1(C)C2C(Cl)(Cl)C2(C)c2ccccc2N1C=O (stereo not drawn)	16.6	-16.9	13.9	-7.8	8.9
CCN1/C(=C/c2cc[n+](C)cc2)C=Cc2cc(C)ccc21	-46.1	1.1	6.4	80.5	60.6*
O=C(NC1CC(=O)N(c2ccc(F)cc2)C1)C(=O)c1c[nH]c2ccccc12 (stereo not drawn)	-0.3	-13.0	25.6	3.1	7.1
CCOc1ccc(-n2c(=O)c3sccc3n(Cc3ccc(C)cc3)c2=O)cc1	-3.3	-0.6	18.3	·	17.9
SMILES	CF NFkB block	KKLEB tox	HIF-2a inh	Shn3 inh set2	Peg3 prom inh
O=C(OCCC12CC3CC(CC(C3)C1)C2)c1ccc(NCc2cc(O)ccc2O)cc1	20.9	-11.8	77.1*	99.1*	-33.9
CCOC(=O)c1c(NC(=O)CSc2nc3ccc(C)cc3[nH]2)sc2c1CC(C)(C)NC2(C)C	6.2	-23.2	5.6	44.5	30.6
CCc1ccc(S(=O)(=O)/N=C2\C=C(Nc3cccc(C(=O)O)c3)C(=O)c3ccccc32)cc1	95.8*	-45.6	-68.3	14.9	-153.3
CCN1/C(=C/c2ccc3cc(C)ccc3[n+]2C)Sc2ccc3sccc3c21	-65.5	-3.7	42.4*	91.2*	110.6*
O=[N+]([O-])c1cccc(S(=O)(=O)Nc2nc3ccccc3nc2Nc2cccc(S(=O)(=O)N3CCCCC3)c2)c1	61.0*	-54.7*	56.0*	25.5	49.9
O=C1ON=C(c2ccccc2)/C1=C/c1ccc(-c2ccccc2[N+](=O)[O-])o1	40.2	-17.5	97.7*	?	102.7*
CC(C)Oc1ccc(C(CCN)C2CCCCC2)cc1 (stereo not drawn)	20.7	-26.4	30.9	76.8	105.0*
COc1ccc(NC2=C(Cl)C(=O)N(CCc3ccccc3)C2=O)c(OC)c1	-0.9	-12.9	-197.0	-3.0	-145.7
CCN(CC)c1ccc(NC2=C(Cl)C(=O)c3ccccc3C2=O)cc1	95.9*	-93.0*	96.4*	96.6*	102.9*
O=C(NC(c1ccc(Cl)cc1)c1ccccn1)C1CCN(CCOc2ccc(Cl)cc2Cl)CC1 (stereo not drawn)	8.6	-14.2	-22.4	-5.8	99.6*
CCCCC1(CC(=O)OC)C(=O)N(c2ccccc2)N(c2ccccc2)C1=O	10.4	-5.7	21.6	-19.7	20.5
CCOC(=O)c1ccc(NC2=CC(=O)C(=O)c3ccccc32)cc1	89.3*	-72.2*	-32.7	31.2	115.5*
O=C(NN1CCOCC1)c1cc(-c2cccs2)nc2ccccc12	4.9	-0.8	8.2	-9.0	5.8
COc1cc(NC(=O)c2cc(-c3ccccc3)nc3c2cnn3C(C)C)cc(OC)c1OC	30.4	-6.0	8.7	58.5	46.9
CCCCN1/C(=C/c2cccc[n+]2C)Sc2cc(NC(C)=O)ccc21	-2.3	7.0	5.3	5.8	6.8
Cc1cccnc1C(NC(=O)C1CCN(Cc2cn(C)c3ccccc23)CC1)c1ccc(Cl)cc1 (stereo not drawn)	34.1	-26.1	2.3	7.1	105.3*
O=C(Nc1ccc2c(c1)CCC2)c1cc(S(=O)(=O)N2CCN(c3ccccc3)CC2)ccc1Cl	-7.8	2.3	-58.7	-0.2	-3.4
Cc1cc(C)c(C(N)=O)c(SCC(=O)c2cc(C)n(-c3cc(C)on3)c2C)n1	11.5	18.7	6.4	89.7*	-0.5
COc1cccc(-n2c(SCC(=O)N3CCOCC3)nc3c([nH]c4ccccc43)c2=O)c1	33.5	-55.3*	-10.2	46.9	18.5
COc1ccc(C2c3c(ncn(CCCO)c3=N)Oc3ccc4ccccc4c32)cc1OC (stereo not drawn)	6.9	-6.0	7.1	·	23.2
COc1ccc(CNCCC(c2ccc(F)cc2)c2ccc(OC(C)C)cc2)cc1OC (stereo not drawn)	8.6	-0.6	13.2	·	110.3*
CCN1CCN(c2ccc(S(=O)(=O)N3CCCCC3)cc2NC(=O)/C=C/c2cc(OC)ccc2OC)CC1	-4.1	-9.4	2.8	39.7	101.2*
O=[N+]([O-])c1cc(CN2CCN(c3ccccc3)CC2)c(O)c2ncccc12	6.2	8.6	17.0	89.8*	58.7*
COC(=O)c1ccccc1NC(=S)N(Cc1ccc2c(c1)OCO2)Cc1cc2cc(OC)ccc2[nH]c1=O	-1.4	-9.8	-1.1	88.7*	23.3
CCN(CC)CCNC(=O)CCc1c(C)nc2c(c(C)nn2-c2ccc(C)cc2)c1C	17.4	-11.1	27.7	-62.6	73.2*
Cc1csc(=O)n1CCC(=O)OC(C)C(=O)NCc1ccccc1 (stereo not drawn)	17.3	-5.8	3.1	-3.9	-6.3
CCN1/C(=C/c2ccc3ccccc3[n+]2CC)C=Cc2ccccc21	-41.5	-7.0	66.2*	91.1*	86.5*
